Most compounds without a hit are left out; they make up all but 5.4% or so of the library.
Granule exo inh = LAMP-1 surface exposure blockers, TALL-104 cells – cell-based, flow cytometry, MLPCN library, primary screen | TALL-104 LAMP-1 surface exposure; cells stimulated with thapsigargin and PMA | inhibition, % at 10 µM | 360,000 tested, 0.66% active;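 active = inhibition above about 55%, limit read from the data; inconclusive = no clear call, values can overlap the other calls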
ALR inh = inhibitors of human ALR sulfhydryl oxidase, primary screen, biochemical, H2O2 detection, HRP-luminol luminescence, single point; FAD-linked sulfhydryl oxidase ALR (Homo sapiens), P55789; purified ALR, DTT oxidation; inhibition, % (concentration not given with the values); 290,000 tested, 3.8% active; AID 485317, 2010;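 active = mean replicate inhibition above about 79%, with every replicate also reaching it, limit read from the data; inconclusive = only one of the two criteria met; inactive = mean below limit and not every replicate reaching it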
Target sequence (P55789 whole entry, looked up): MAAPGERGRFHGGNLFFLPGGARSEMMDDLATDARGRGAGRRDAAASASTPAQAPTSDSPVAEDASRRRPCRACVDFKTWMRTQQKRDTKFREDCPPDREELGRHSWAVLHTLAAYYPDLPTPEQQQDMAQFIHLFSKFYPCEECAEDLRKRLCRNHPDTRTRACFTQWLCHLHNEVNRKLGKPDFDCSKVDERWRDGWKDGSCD
MIN6 prolif = inducers of MIN6 beta-cell proliferation, primary screen, ATP luminescence, uHTS; AID 2380, 2010; MIN6 cells proliferation, ATPlite luminescence, 48 h; cells starved in 0.2% serum; 100% = growth in 10% serum; 330,000 tested, 0.29% active; proliferation, % at 10 µM;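 active = compounds whose signal lies at least 3.5 SD above the mean of all wells on their plate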;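 note: 0% = DMSO-treated cells in low-serum medium and 100% = 10% serum control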
SMARCA2 activ = SMARCA2 (BRM) function activators, primary screen, cell-based, luminescence, high throughput. MG213 cells, MMTV-luciferase reporter, dexamethasone, overnight. activation, % at 9.1 µM. 370,000 tested, 1% active. AID 652017, 2013; in the data active = activation above about 7.8%;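 note: 0% = vehicle wells and 100% = reference activator wells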
M18AAP inhibitor = PfM18AAP inhibitors, malaria aminopeptidase, primary screen, biochemical, QFRET, recombinant enzyme | 290,000 tested, 1.2% active | inhibition, % at 7.35 µM | AID 1822, 2009 | H-Glu-NHMec fluorogenic cleavage | M18 aspartyl aminopeptidase (Plasmodium falciparum 3D7);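 active = inhibition above the campaign mean inhibition over all tested compounds plus 3 SD, cut at about 28% in these data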;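 note: 0% = plate median of test compound wells and 100% = 2 mM ZnCl2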
JMJD2C inh = inhibitors of GASC-1 histone demethylase, primary screen, biochemical, fluorescence, DELFIA europium; Lysine-specific demethylase 4C (Homo sapiens), Q9H3R0; GST-JMJD2C(1-420) H3K9me3 demethylation; inhibition, % at 2.35 µM; 330,000 tested, 0.069% active; AID 2099, 2009;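 active = more than half of a compound's replicate wells show inhibition beyond 50%, single wells judged on their own value; inconclusive = some, but no more than half, of replicates pass 50% inhibition; inactive = no replicate passes 50% inhibition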;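 note: signal counts dimethyl H3K9 product captured on neutravidin plate; 0% = median of DMSO wells and 100% = 0.3 times that DMSO median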
Target sequence (Q9H3R0 1-420 limits assumed): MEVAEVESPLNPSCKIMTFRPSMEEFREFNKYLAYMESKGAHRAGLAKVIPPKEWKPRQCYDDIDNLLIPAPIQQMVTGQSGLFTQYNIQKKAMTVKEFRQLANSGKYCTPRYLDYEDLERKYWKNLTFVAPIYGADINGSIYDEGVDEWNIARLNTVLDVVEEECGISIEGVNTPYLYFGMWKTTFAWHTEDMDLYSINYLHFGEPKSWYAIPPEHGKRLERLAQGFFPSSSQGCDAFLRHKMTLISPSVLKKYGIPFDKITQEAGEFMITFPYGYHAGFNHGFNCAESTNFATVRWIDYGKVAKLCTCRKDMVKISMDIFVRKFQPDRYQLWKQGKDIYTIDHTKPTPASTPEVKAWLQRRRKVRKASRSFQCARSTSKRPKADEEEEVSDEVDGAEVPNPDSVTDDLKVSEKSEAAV
SMARCA2 act conf = SMARCA2 (BRM) function activators, confirmation, cell-based, luminescence, triplicate | shares compounds with SMARCA2 activ | 3,500 tested, 30% active | activation, % at 9.1 µM | MG213 cells, MMTV-luciferase with dexamethasone, overnight; MG213 cells expressing E1A, Rb sequestered; DMSO wells 0%, reference activator 100% | AID 652260, 2013;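 active = activation above its plate's cutoff, the mean activation of tested wells plus 3 SD, cut at about 7.9% in these data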
GAL4-VP16 Luc = GAL4-VP16 luciferase reporter activation, counter-screen for SMARCA2 (BRM) activator project, cell-based, pG5luc, luminescence, high throughput; HEK293 GAL4-VP16 pG5luc reporter; scaled: DMSO wells 0%, SAHA wells 100%; shares compounds with SMARCA2 activ; activation, % at 9.1 µM; AID 686939, 2013; 3,500 tested, 41% active;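 active = activation above the solvent-only control well mean plus 3 SD, averaged across control plates, cut at about 5.2% in these data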
The depositor's hits bear a star; ? = inconclusive; . = not tested or not shown.

SMILES | Granule exo inh | ALR inh | MIN6 prolif | SMARCA2 activ | M18AAP inhibitor | JMJD2C inh | SMARCA2 act conf | GAL4-VP16 Luc
Cc1ccccc1NC(=O)c1onc2c1CCCC2 | -2 | -34 | -5 | 8.2* | 9 | -18 | 7 | 8.1*
COc1ccc(OC)c(S(=O)(=O)NCC2CCN(C(=O)C(=O)c3cccs3)CC2)c1 | . | . | . | -6 | . | . | . | .
O=C(C(=O)N1CCC(CNS(=O)(=O)Cc2ccccc2)CC1)c1cccs1 | . | . | . | -4 | . | . | . | .
CCNC(=O)N(C)[C@H]1C[C@H]2c3[nH]c4ccccc4c3CCN2C[C@H]1[C@H](C)O | -3 | . | . | -1 | . | . | . | .
O=C(Nc1ccc(-c2nc3ccccc3[nH]2)cc1)c1ccc2c(c1)OCO2 | 13 | -2 | -5 | 19* | 4 | -2 | 13* | 4
CCOC(=O)N1CCN(C(=O)C[C@H]2C[C@@]3(C(=O)OC)C(=C[C@H](C(C)C)O[C@@H]3C3CC3)N(Cc3ccco3)C2=O)CC1 | . | . | . | -3 | . | . | . | .
Cc1ccc(NC(=S)NCCN2CCOCC2)cc1C | -1 | -3 | 2 | -2 | -8 | -6 | . | .
COc1ccccc1OCCn1nnc2ccccc21 | 1 | 0 | 2 | 11* | -4 | -8 | 7 | 5
O=C(COC(=O)c1ccccc1NCCO)Nc1ccc(S(=O)(=O)NC2=NCCCCC2)cc1 | -1 | . | . | 11* | . | . | 0 | 1
Cc1c(/C=N/NC(=O)c2ccc(Br)o2)cnn1C | 5 | 20 | -2 | 14* | 1 | -4 | 2 | 1
Cc1cccc(CNC(=O)NC2CCCCN(Cc3cccc(Cl)c3)C2=O)c1 (stereo unspecified) | . | . | . | -5 | . | . | . | .
COC1=C[C@H](C(=O)NC2CCN(Cc3ccccc3)CC2)[C@@]2(C)Cc3ccccc3[C@H]2CC1=O | . | . | . | -4 | . | . | . | .
CC(=O)Nc1ccc(C(=O)OCC(=O)N2CCCC2=O)cc1 | -4 | 5 | -3 | 8.9* | . | -8 | 0 | 1
CCCc1ccc(OCc2ccc(C(=O)N/N=C/c3cccnc3)o2)cc1 | -1 | -9 | 1 | 11* | -11 | 7 | 6 | 18*
COc1ccc(-c2cc(CNc3nc(NC(C)C)nc4cc(-c5ccccc5)sc34)on2)cc1 | 33 | . | . | 12* | . | . | 3 | 4
Cc1ccc(NC2(C#N)CCCC2)cc1 | -1 | . | . | -4 | . | . | . | .
Cc1ccc(O)c(NC(=O)CN(C)S(=O)(=O)c2ccc(Cl)cc2)c1 | -3 | 3 | 0 | 11* | 5 | 0 | 1 | 1
Cc1cc(NC(=O)c2ccc([N+](=O)[O-])o2)ccc1NC(=O)c1ccco1 | 0 | . | . | 10* | 0 | -14 | 18* | 2
Cc1c(NC(=O)C2CCCO2)cccc1[N+](=O)[O-] (stereo unspecified) | -2 | -5 | 0 | 9.5* | 4 | 9 | 2 | 0
CCOC(=O)C1=CCN(S(=O)(=O)c2ccc(Br)cc2)C1c1ccc(F)cc1 (stereo unspecified) | . | . | . | -6 | . | . | . | .
O=C(Nc1ccc(N2CCOCC2)nc1)c1ccccc1Cl | -1 | 13 | -1 | 9.6* | -9 | 10 | 2 | 2
Cc1ccc(-n2c(C)csc2=N)cc1 | -2 | 55 | -2 | 8.7* | -6 | -3 | 8 | 19*
COCCNC(=O)C1(C)CCN(Cc2cccc(Oc3ccccc3)c2)C1 (stereo unspecified) | -4 | . | . | 2 | . | . | . | .
CCOC(=O)c1nn(-c2ccc3c(c2)OCCO3)cc1O | -4 | 7 | -5 | 11* | -2 | -7 | 8.3* | 12*
Cc1ccc(-n2c(C)c(C)c3c(NCCCO)ncnc32)cc1 | -7 | 19 | 2 | 10* | 1 | 3 | 12* | 8.6*
SMILES | Granule exo inh | ALR inh | MIN6 prolif | SMARCA2 activ | M18AAP inhibitor | JMJD2C inh | SMARCA2 act conf | GAL4-VP16 Luc
CCOC(=O)CCSc1nc(C)c2cc(OC)ccc2n1 | 2 | -10 | 3 | 10* | 6 | 6 | 9.0* | 11*
N#Cc1c(-c2ccco2)c2c([nH]c1=S)CCCC2 | 2 | 11 | -1 | 1 | . | 3 | . | .
c1ccn(-c2ccc(-c3noc(CCc4ccncc4)n3)cc2)c1 | . | . | . | -6 | . | . | . | .
O=C(CSc1ncccn1)N(Cc1cccnc1)C(CCc1ccccc1)c1nc2ccccc2[nH]1 (stereo unspecified) | -6 | . | . | -4 | . | . | . | .
CC(=O)N1CCCN(S(=O)(=O)c2ccc3c(c2)n(C)c(=O)c(=O)n3C)CC1 | . | . | . | 5 | . | . | . | .
CCC(C)CN1C(=O)CN(S(C)(=O)=O)CC1(C)C(=O)Nc1c(C)cccc1C (stereo unspecified) | -9 | . | . | 1 | . | . | . | .
COc1cc(C)nc(NS(=O)(=O)c2ccccc2)n1 | -8 | -4 | 0 | 0 | 2 | -47 | . | .
Cc1ccc(-n2nnnc2-c2ccccc2)cc1 | 1 | -9 | 4 | -2 | -4 | 3 | . | .
COC(=O)c1cc2ccsc2n1Cc1nc(-c2cccc(Cl)c2)oc1C | -1 | 3 | -4 | 12* | -11 | -3 | -6 | 0
COc1ccc(CCC2(C)NC(=O)NC2=O)cc1 (stereo unspecified) | 3 | 1 | -3 | 8.1* | -1 | 3 | 1 | 2
COC(=O)c1c(C)[nH]c(C(=O)/C=C/c2ccccc2F)c1C | 1 | 4 | -3 | 15* | 2 | -4 | 9.1* | 9.7*
CC(=O)c1ccc(NC(=O)/C(Cl)=C/c2ccccc2)cc1 | 0 | -10 | -3 | 9.7* | 9 | 0 | 13* | 12*
Oc1cccc(Nc2nc(O)c(/C=C3\C=Nc4ccccc43)s2)c1 | 31 | 13 | -6 | 11* | 7 | 6 | 15* | 6.5*
COP(=O)(CC(=O)C(Cc1ccccc1)NC(=O)OC(C)(C)C)OC (stereo unspecified) | . | . | . | -3 | . | . | . | .
O=C(NC1CCCCN(Cc2cccc(Cl)c2)C1=O)C1CCCCC1 (stereo unspecified) | . | . | . | -2 | . | . | . | .
Cc1ccc(NC(=O)c2ccc([N+](=O)[O-])cc2Cl)nc1 | -3 | -22 | -2 | 9.1* | 3 | . | 6 | 9.7*
COC(=O)C1CN(C(=O)OC(C)(C)C)C2=C1C(=O)CC(C)(C(=O)OC(C)(C)C)C2 (stereo unspecified) | . | . | . | -2 | . | . | . | .
